Shown are actives, neighbours in structure and some others; about 3.5% of the full set was active somewhere.
Pf apPOL inh: Pf-apPOL DNA polymerase inhibition | hit rate 0.25% among 210,000 | Recombinant Pf-apPOL, molecular beacon fluorescence, 1.5 h | inhibition, % at 10 µM | AID 1794808
mHTT-CaM PPI inh: mHTT-calmodulin interaction abrogation; P42858; AlphaScreen His-mHTT/GST-CaM binding, luminescence; inhibition, % at 15 µM; hit rate 3.6% among 190,000; AID 1671202;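 also: 0% = both proteins with DMSO and 100% = one protein alone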
An asterisk follows results filed as active; i = inactive; nt = no result given; + = active, no number; ! = not active in a repeat. Rule as the data show it: active = inhibition above about 50%; inactive = the rest.

SMILES	Pf apPOL inh	mHTT-CaM PPI inh
CN1c2cc(C(=O)N3CCc4ccccc4C3)ccc2C(=O)N2CCCCC21 (stereo unspecified)	-4	93*
CCC1CCCCN1S(=O)(=O)c1ccc(F)c(C(=O)Nc2ccc(F)c(Cl)c2)c1 (stereo unspecified)	-8	20
C#CCOc1ccc(/C=N\n2cnnc2N/N=C/c2ccc(OCC#C)c(OC)c2)cc1OC	nt	+
CC1=N/C(=C/c2ccc(OC(F)F)cc2)C(=O)O1	-1	-1
COc1ccc(-n2nc3c(c2NC(=O)/C=C/c2cc(OC)c(OC)c(OC)c2)CSC3)cc1	-7	34
O=C1CC(c2ccccc2F)c2c(n[nH]c2-c2ccccc2)N1 (stereo unspecified)	4	7
CC(=O)Nc1ccc(C2(C(=O)N3CCN(c4ccccc4)CC3)CCCCC2)cc1	-1	91*
Cc1cc(C(=O)N2CCCC2c2c(C)noc2C)on1 (stereo unspecified)	3	-13
Cc1ccc(C)c(S(=O)(=O)N2CCCC(C)(C(=O)NCc3cccc(F)c3)C2)c1 (stereo unspecified)	-2	7
Cc1ccc(O)c(N=Cc2cc(I)ccc2O)c1	5	63*
OCCOCCNc1ncnc2c1c(-c1ccccc1)cn2-c1cccc(C(F)(F)F)c1	0	23
CC1CCCN(C(=O)NC2(C(F)(F)F)Oc3ccccc3O2)C1 (stereo unspecified)	-5	0
COc1ccccc1CNC(=O)CN(C)S(=O)(=O)c1ccc2[nH]c3c(c2c1)CCCC3	-2	58*
Cc1ccc(S(=O)(=O)Nc2ccc([N+](=O)[O-])cn2)cc1	-2	5
O=C(NCC1CCCO1)c1nccnc1-c1nc2ccccc2s1 (stereo unspecified)	-7	-7
Fc1ccc(C2CC(c3ccc(Cl)cc3)Nc3ncnn32)cc1 (stereo unspecified)	3	58*
CCc1ccc(S(=O)(=O)N=C2C=CC(=O)c3ccccc32)cc1	-2	93*
O=C(NCc1ccc(Cl)cc1)c1cc2c(s1)CCN(C(=O)c1ccccc1)C2	-4	1
O=C(Nc1ccc(N2CCOCC2)cc1)c1ccccc1F	0	4
O=C(NC1CCCC1)N1CCC2(C1)C(=O)Nc1ccccc12 (stereo unspecified)	-7	1
CN(C)CCNC(=O)c1ccc(S(=O)(=O)N2CCCC2)cc1	55*	-5
Cc1cccc2nc(CSc3n[nH]c(N)n3)cc(=O)n12	52*	2
Cc1ccsc1C(=O)N1CCC(n2nc(-c3ccsc3)ccc2=O)CC1	2	96*
Cc1cccn2c(=O)c3cc(C(=O)NC(C)c4ccccc4)c(=N)n(Cc4ccco4)c3nc12 (stereo unspecified)	4	51*
Cc1ccc(N=C2NC(=O)/C(=C/c3ccco3)S2)cc1	-3	69*
SMILES	Pf apPOL inh	mHTT-CaM PPI inh
O=C(c1ccc(F)cc1)N1CCCCCC1	9	-7
Oc1ccc(/C=C/c2ccc3cccc(O)c3n2)cc1Br	4	62*
CCN(CC)C1CCN(c2c3c(nc4ncnn24)CCC3)CC1	-11	-1
O=C(C1CCOC1)N1CCCn2nc(-c3cccs3)cc2C1 (stereo unspecified)	-5	-2
O=c1ccc(-c2ccc(S(=O)(=O)N3CCC(N4CCCCC4)CC3)o2)n[nH]1	-3	3
O=C(NCc1ccc(F)c(Cl)c1)C1CCN(c2cncnc2N2CCCC2)CC1	2	90*
CCNc1cc(N2CCC(CCC(=O)Nc3cc(C)ccc3OC)CC2)ncn1	-4	55*
O=C1Nc2ccccc2OC1C(=O)N1CCN(c2cccc(Cl)c2)CC1 (stereo unspecified)	-2	2
NC(=O)c1c(Nc2ccccc2Cl)sc(C(=O)c2ccccc2)c1N	-4	86*
O=C(c1cccc(Cl)c1)N1N=C(c2ccc(Cl)cc2)CC1(O)C(F)(F)F (stereo unspecified)	-2	-4
Cc1ccc(C)c(S(=O)(=O)n2nnc3cc(Cl)ccc32)c1	-2	-6
Cc1cc(N2Cc3ccccc3C2)ccc1C=O	3	82*
N#CC1=C(N)Oc2n[nH]c(-c3ccc(Cl)c(Cl)c3)c2C1c1ccc(O)cc1 (stereo unspecified)	-4	100*
O=c1[nH]c2c(s1)C(c1ccc(O)cc1)C1C3CCC(C3)C1S2 (stereo unspecified)	-5	63*
CC(=O)Nc1ccccc1C(=O)C(=O)Nc1ccc(Cl)c(F)c1	-4	-2
C[C@@H]1C(c2cccc(Cl)c2)=NN(c2ccc(Br)cc2)[C@H]1C(=O)N1CCOC1=O	-1	57*
COc1cc(OC)cc(C(=O)N2CCc3cn(C)c4cccc(c34)C2)c1	-1	55*
O=C(CSC1CCCC1)N1CCN(C(=O)C2CC2c2cccs2)CC1 (stereo unspecified)	-12	-2
COc1ccccc1CC(=O)N1CCN(C2=CC3=NCC(C)N3C=N2)CC1 (stereo unspecified)	-4	15
Cc1ccc(-c2nc(C(=O)NCCc3ccccc3)cs2)n1C	1	99*
O=C1C=CC(=O)N1Cc1csc2ccc(Cl)cc12	-14	nt
NC(=S)N/N=C/c1c2ccccc2cc2ccccc12	nt	i
O=[N+]([O-])c1ccccc1NN=C1CCCC1	nt	58*
CSc1ccc(C2Nc3cccc4cccc(c34)N2)cc1	nt	69*
Cc1cccc(N=CC=C2OC(C)(C)C(C)(C)O2)c1	-1	44
SMILES	Pf apPOL inh	mHTT-CaM PPI inh
Cc1cc(C)n(-c2nnc(N)nn2)n1	nt	2
COc1ccccc1C1=NN(C(=O)CN2CCOCC2)C(c2ccc(C)cc2)C1 (stereo unspecified)	-2	38
CC1=NN(c2ccccc2)C(=O)/C1=C/c1ccc(-c2cccc([N+](=O)[O-])c2)o1	-9	5
COCCN1CCC(N2CCCN(S(=O)(=O)c3ccc4c(c3)CCCC4)CC2)C1=O (stereo unspecified)	-4	9
CCCn1c(C(=O)N2CCN(C(C)=O)CC2)cc2sc(Br)cc21	-2	54*
CCNC(=O)N1CCc2c(c(-c3nc(-c4ccc(F)cc4)no3)nn2C)C1	-1	3
COC(=O)C(C)Oc1ccc2c(c1C)OC(=Cc1ccc(OC)cc1OC)C2=O (stereo unspecified)	-7	-8
Cc1cccc(-c2cnc(N3CCC(C(=O)Nc4ccc(F)cc4)CC3)nc2)c1	1	100*
CCCn1c(C2CCN(C(=O)c3cccnc3)C2)nc2cccnc21 (stereo unspecified)	-3	-6
CN1C(=O)/C(=N\OC(=O)c2ccccc2Br)c2ccccc21	2	i
COc1cc(NCc2cc(I)c(O)c(OC)c2)cc(OC)c1	-3	89*
COc1ccc(/C=c2\sc3nc(-c4ccc(C)cc4)nn3c2=O)cc1OC	-2	0
CC(=O)c1ccc(NC2=C(N3CCCCC3)C(=O)c3ccccc3C2=O)cc1	-12	14
CC(=O)c1cccc(NC(=O)c2cccc(Br)c2)c1	-4	-21
O=C(Nc1cc(Cl)cc(Cl)c1)c1cc(S(=O)(=O)NCCc2ccccc2)ccc1F	-8	49
c1ccc(CNc2ccc3cn[nH]c3c2)cc1	0	82*
Cc1ccc(C(=O)N2CCC(c3cc(N)on3)CC2)s1	-4	16
Cc1ccc2nc(NC(=O)CSc3ccc(-n4cccn4)nn3)sc2c1	-3	-13
COc1cc(-c2nnc(Sc3ncccn3)o2)cc(OC)c1OC	2	-3
c1cc(CN2CCCCC2c2nncn2CC2CC2)c2cc[nH]c2c1 (stereo unspecified)	-2	4
CC[C@@H]1C(c2cccc(C)c2)=NN(c2ccccc2)[C@H]1C(=O)N1CCOC1=O	-4	-22

Bioassay records: PubChem BioAssay, University of Kansas High Throughput Screening Laboratory
